Active and inactive are the calls of the source. How the source made its calls: active means hit-call score of the fitted dose curve at least 0.9, where 1 is the maximum; inactive means score below 0.9.

These results are taken from PubChem BioAssay AID2284124 (EPA ToxCast).

In this assay the test system is guinea pig Atrial Natriuretic Factor (ANF, Non-Selective), gene 100135578. In words: ERF_TW_GPCR_gANPA: Eurofins (ERF) Binding Assay for guinea pig Atrial Natriuretic Factor (ANF, Non-Selective). On the procedure: ERF_TW_GPCR_gANPA is a biochemical, single-readout assay that uses extracted gene-proteins in a cell-free assay. Measurements were taken 1 hour after chemical dosing in a 96-well plate. See Atrial Natriuretic Factor (ANF, Non-Selective) Guinea Pig Binding Assay, Panlabs.ERF_TW_GPCR_gANPA is an assay component calculated from the ERF_TW_GPCR_gANPA assay. It is designed to measure radioligand binding using a type of binding reporter as detected by scintillation counting with radiometry technology.Data from the assay component ERF_TW_GPCR_gANPA was analyzed at the assay endpoint, ERF_TW_GPCR_gANPA, in the positive analysis fitting direction relative to DMSO as the negative control and baseline of activity. Using a type of binding reporter, loss-of-signal activity can be used to understand changes in binding as they relate to gene ANPA. To generalize the intended target to other relatable targets, this assay endpoint is annotated to the gpcr intended target family, where the subfamily is guanylyl cyclase.
This assay measures binding of Atrial Natriuretic Peptide to sites associated with the ANF. Guinea pig striatal membranes are prepared in Tris-HCl buffer pH 7.4. A 24 ug aliquot of membrane is incubated with 16 pM Atrial Natriuretic Peptide for 60 minutes at 4C. Non-specific binding is estimated in the presence of 0.1 uM ANF.
`O=C(/C=C/c1ccc(O)cc1)CC(=O)/C=C/c1ccc(O)cc1`: the compound was called inactive.
